# High-throughput results as filed in PubChem BioAssay.
# The list is not random: actives were taken first. Their share in the collection is about 0.58%.
# TcdB inh: inhibitors of Clostridioides difficile toxin B glycohydrolase; TcdB glycohydrolase enzymatic assay, plate reader; 350,000 tested, 0.24% active; inhibition, % at 9.99 µM; AID 652162; P18177; in the data active = inhibition above about 10%
# Target sequence (P18177 whole entry, looked up): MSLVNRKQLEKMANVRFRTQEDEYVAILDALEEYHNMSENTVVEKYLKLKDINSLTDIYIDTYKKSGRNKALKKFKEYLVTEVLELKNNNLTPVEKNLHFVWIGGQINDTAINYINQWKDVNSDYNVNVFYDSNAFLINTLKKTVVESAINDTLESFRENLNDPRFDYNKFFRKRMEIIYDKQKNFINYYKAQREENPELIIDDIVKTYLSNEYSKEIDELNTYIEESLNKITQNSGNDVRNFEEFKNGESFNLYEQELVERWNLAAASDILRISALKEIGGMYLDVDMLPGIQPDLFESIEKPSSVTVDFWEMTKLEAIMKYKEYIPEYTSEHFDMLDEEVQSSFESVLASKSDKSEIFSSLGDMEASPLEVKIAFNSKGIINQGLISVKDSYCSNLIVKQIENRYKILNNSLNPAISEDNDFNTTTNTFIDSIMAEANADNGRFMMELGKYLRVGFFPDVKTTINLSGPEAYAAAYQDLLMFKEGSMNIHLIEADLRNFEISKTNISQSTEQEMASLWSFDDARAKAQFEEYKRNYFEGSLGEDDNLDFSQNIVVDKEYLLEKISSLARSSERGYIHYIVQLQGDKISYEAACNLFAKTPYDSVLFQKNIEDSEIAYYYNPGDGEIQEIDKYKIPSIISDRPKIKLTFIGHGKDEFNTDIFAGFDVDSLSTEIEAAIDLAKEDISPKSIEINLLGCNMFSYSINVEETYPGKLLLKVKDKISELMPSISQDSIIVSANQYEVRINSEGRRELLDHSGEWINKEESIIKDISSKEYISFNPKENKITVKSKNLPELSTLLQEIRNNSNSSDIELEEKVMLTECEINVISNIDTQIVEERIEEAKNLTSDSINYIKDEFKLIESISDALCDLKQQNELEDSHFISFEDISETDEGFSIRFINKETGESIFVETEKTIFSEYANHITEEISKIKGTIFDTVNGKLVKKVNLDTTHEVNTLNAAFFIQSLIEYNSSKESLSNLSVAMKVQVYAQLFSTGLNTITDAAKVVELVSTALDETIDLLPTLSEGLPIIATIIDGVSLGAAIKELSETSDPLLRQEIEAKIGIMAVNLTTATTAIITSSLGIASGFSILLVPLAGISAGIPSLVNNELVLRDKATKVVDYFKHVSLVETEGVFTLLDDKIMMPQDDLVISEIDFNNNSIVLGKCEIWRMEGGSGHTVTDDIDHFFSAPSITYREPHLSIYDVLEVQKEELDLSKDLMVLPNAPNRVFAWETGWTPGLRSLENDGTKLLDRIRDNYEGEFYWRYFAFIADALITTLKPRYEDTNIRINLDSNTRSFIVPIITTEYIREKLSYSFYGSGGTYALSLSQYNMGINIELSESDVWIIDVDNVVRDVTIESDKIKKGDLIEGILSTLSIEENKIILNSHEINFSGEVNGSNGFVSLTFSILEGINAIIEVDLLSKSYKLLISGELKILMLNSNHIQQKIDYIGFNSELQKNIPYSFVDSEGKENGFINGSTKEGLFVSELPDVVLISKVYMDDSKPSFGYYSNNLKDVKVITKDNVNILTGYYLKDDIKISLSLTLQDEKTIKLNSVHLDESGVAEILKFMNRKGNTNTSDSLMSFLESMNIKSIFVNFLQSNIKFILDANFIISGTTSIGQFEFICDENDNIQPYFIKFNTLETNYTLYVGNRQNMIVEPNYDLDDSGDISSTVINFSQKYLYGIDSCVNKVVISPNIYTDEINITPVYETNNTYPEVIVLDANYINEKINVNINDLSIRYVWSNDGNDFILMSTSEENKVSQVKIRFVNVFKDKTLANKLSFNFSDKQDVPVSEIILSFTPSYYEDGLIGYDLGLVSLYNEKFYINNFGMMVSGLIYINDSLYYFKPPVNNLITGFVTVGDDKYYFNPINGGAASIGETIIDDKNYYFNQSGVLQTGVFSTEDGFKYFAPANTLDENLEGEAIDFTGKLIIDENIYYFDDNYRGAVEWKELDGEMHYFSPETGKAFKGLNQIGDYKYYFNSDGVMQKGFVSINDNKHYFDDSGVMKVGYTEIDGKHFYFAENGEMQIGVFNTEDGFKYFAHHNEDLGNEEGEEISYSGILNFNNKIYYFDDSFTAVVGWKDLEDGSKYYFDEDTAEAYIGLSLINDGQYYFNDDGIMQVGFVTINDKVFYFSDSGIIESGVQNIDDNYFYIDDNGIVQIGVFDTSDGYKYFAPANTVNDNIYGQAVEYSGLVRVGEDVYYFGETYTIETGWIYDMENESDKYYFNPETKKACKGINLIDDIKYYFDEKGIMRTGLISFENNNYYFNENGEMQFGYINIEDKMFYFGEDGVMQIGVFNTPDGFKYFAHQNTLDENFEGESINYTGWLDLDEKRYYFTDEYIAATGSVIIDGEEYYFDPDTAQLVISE
# Vc quorum ag: induces V. cholerae light production without autoinducers. activation, % at 18.7 µM. V. cholerae BH1578 lux reporter, luminescence, 6 h. 350,000 tested, 0.16% active. AID 588436; in the data active = activation mostly above about 9.7%, no sharp cut-off; inconclusive = no clear call, values can overlap the other calls; inactive = mostly below about 3.7%
# BioA inh: BioA (M. tuberculosis) enzyme inhibition; purified M. tuberculosis BioA enzyme, plate reader; inhibition, % at 9.99 µM; 360,000 tested, 0.096% active; AID 602481; in the data active = inhibition above about 40%; inconclusive = no clear call, values can overlap the other calls
# FadD28 binding: inhibitors of Mycobacterium tuberculosis FadD28 bisubstrate binding | inhibition, % at 12.5 µM | 360,000 tested, 0.22% active | AID 588549 | FadD28 bisubstrate probe binding, fluorescence polarization; in the data active = inhibition above about 8.5%, passing the limit was not always enough; inconclusive = no clear call, values can overlap the other calls
# Y pestis TopoI: inhibitors of Yersinia pestis topoisomerase I; Y. pestis Topo-I cleavage product accumulation, plate reader; activity, % at 10 µM; 360,000 tested, 0.064% active; in the data active = activity above about 50%, passing the limit was not always enough; inconclusive = no clear call, values can overlap the other calls
# * = called active by the depositor; i = inactive; ? = inconclusive; / = not tested or not shown.
SMILES,TcdB inh,Vc quorum ag,BioA inh,FadD28 binding,Y pestis TopoI
COc1ccc(C(=O)/C=C/c2ccc(O)cc2)c2c1CC(O)C(C)(C)O2 (stereo not given),23*,0,1,-6,0
CC(=O)Nc1ccc(/C=N\NC(=O)CNS(=O)(=O)c2ccc([N+](=O)[O-])cc2)cc1,1,i,0,9.3*,-12
O=C(COc1ccc(Br)cc1)Nc1ccccc1N1CCCC1,1,i,/,-1,8
Cc1ccc(-c2cc(C(=O)Nc3ccc(S(=O)(=O)Nc4onc(C)c4C)cc3)[nH]n2)c(O)c1,1,-1,3,14*,-3
Cc1cccc(NC(=O)CN2C(=O)N/C(=C/c3cc(C)n(-c4cccnc4)c3C)C2=O)c1,0,0,/,28*,-9
Nc1ccc(-c2nc3c(Cl)c(N)ccc3[nH]2)cc1,/,-5,-7,11*,0
Cc1cc(C)c2cc(C(c3nnnn3C3CCCC3)N3CCOCC3)c(=O)[nH]c2c1 (stereo not given),/,0,-1,-2,7
COc1cc(/C=N/n2nnnc2N)ccc1OC(C)=O,0,240*,0,0,2
COc1ccc(CN2CCN(C(=O)C3CC(=O)N(C4CCCCCC4)C3)CC2)c(OC)c1OC (stereo not given),/,i,-1,-1,74*
CNC(=O)C[C@@H]1CC[C@H]2[C@@H](COc3ccc(NC(=O)c4ccccc4Cl)cc3C(=O)N2C)O1,0,/,-4,/,/
C=CCn1c(C)cc(C(=O)COC(=O)CCc2cc(OC)c(OC)c(OC)c2)c1C,12*,-3,-1,-2,16
Nc1ccc2c(c1)C(=O)c1cc(N)c(Cl)cc1-2,1,i,-1,-1,-25
CCc1c(C)nc2ncnn2c1Nc1ccc(C(C)=O)cc1,/,i,31,0,-8
O=C1CCCN1c1ncc(S(=O)(=O)c2ccc([N+](=O)[O-])cc2)s1,-1,i,/,-2,-7
O=C1CCN(Cc2ccccc2)S(=O)(=O)c2ccccc21,3,i,0,-2,1
C[C@@H]1CN([C@H](C)CO)S(=O)(=O)c2ccc(-c3ccncc3)cc2O[C@H]1CN(C)C(=O)c1ccc2c(c1)OCO2,1,/,3,/,/
C[C@@H]1CCCCO[C@@H](CN(C)C(=O)CCC(F)(F)F)[C@H](C)CN([C@@H](C)CO)C(=O)c2cc(NS(=O)(=O)c3ccc(Cl)cc3)ccc2O1,0,/,2,/,/
COc1ccc(/C=C(/C#N)C(=O)Nc2ccc(O)cc2)cc1C(=O)O,18*,i,/,-2,-5
COc1cc(NC(=O)CSc2ccc3c(c2)OCCO3)cc(OC)c1OC,/,i,-3,-1,-3
O=C(N/N=C/c1c(O)n(Cc2ccccc2)c(=O)c2ccccc12)c1cccnc1,-3,i,/,11*,-1
CCN(CCCNc1cc2c(c(N)c1S(=O)(=O)O)C(=O)c1ccccc1C2=O)c1ccccc1,2,-1,-1,29*,9
CN(C)C(=O)[C@@H]1[C@@H](CO)[C@@H]2Cn3c(ccc(C4=CCCC4)c3=O)[C@H]1N2C(=O)Nc1ccccc1,-3,/,-2,/,/
CNc1ccc2nc3ccccc3[n+](C)c2c1,-2,i,4,57*,20
COc1cc(OC)c(-c2c3cc(O)c(=O)cc-3oc3cc(O)c(O)cc23)cc1OC,0,i,/,39*,-6
COc1cccc(NC(=O)Cn2c(=O)oc3ccccc32)c1,-2,-3,/,39*,-4
SMILES,TcdB inh,Vc quorum ag,BioA inh,FadD28 binding,Y pestis TopoI
O=C(COC(=O)C1CCN(c2ccc(C(F)(F)F)cn2)CC1)c1ccc(Cl)cc1,0,i,/,-4,30
O=[N+]([O-])c1cccc(/C=N/n2c(C3CCCCC3)n[nH]c2=S)c1,2,0,/,18*,-1
CCOC(=O)Cn1nc(-c2ccc(F)cc2)cc(Cc2ccccc2)c1=O,0,0,12,-1,33
OCC1CCCN(C(=S)Nc2ccc(Nc3ccccc3)cc2)C1 (stereo not given),11*,i,1,-1,-1
Cc1ccccc1S(=O)(=O)N1C[C@H](O)COC[C@@H]2O[C@H](CC(=O)NCc3ccccc3Cl)CC[C@H]21,/,/,2,/,/
CCN(CC)c1ccc2nc3ccccc3[n+](CC)c2c1,/,1,7,-1,131*
O=C(c1ccc(N2CCOCC2)cc1)N1CCCC(Nc2ccccc2)C1 (stereo not given),0,i,-1,0,6
C[C@@H]1CN([C@H](C)CO)C(=O)c2cc(NC(=O)Cc3ccccc3)ccc2O[C@@H](C)CCCCO[C@H]1CN(C)C(=O)Nc1cccc2ccccc12,-4,/,-1,/,/
O=C1CNC[C@H]2[C@H](c3ccc(C#CC4CCCC4)cc3)[C@H](CO)N12,-2,/,/,/,/
Cc1cccc(-c2nnc3n2N=C(c2ccccc2)CS3)c1,/,i,0,-4,25
Oc1ccc(/C=N/N(Cc2ccccc2)c2ccccc2)c(O)c1O,-4,-1,/,16*,-18
O=S(=O)(Nc1nc(-c2sccc2Cl)cs1)c1cc(Cl)ccc1Cl,/,0,15,24*,5
O=C(O)c1[nH]c2ccccc2c1C(c1c(F)cccc1Cl)c1c(C(=O)O)[nH]c2ccccc12,0,1,0,24*,-3
O=C(Cn1cccc1C(=O)c1ccccc1)NCCN1CCOCC1,/,-1,-2,-2,4
COc1ccc(/C=C/c2nc3ccccc3n2C)cc1,13*,0,/,-1,12
Cn1cccc1/C=N/n1c(-c2ccco2)n[nH]c1=S,/,-2,/,-4,4
COc1cc(N=Nc2c(C)n(C)n(-c3ccccc3)c2=O)ccc1N,14*,i,0,-1,2
COc1ccc(S(=O)(=O)Nc2ccc3c(c2)C(=O)N([C@H](C)CO)C[C@H](C)[C@@H](CN(C)C(=O)CCC(F)(F)F)OCCCC[C@H](C)O3)cc1,1,/,2,/,/
COc1ccc(-c2nc3ccc(Cl)cn3c2Cc2cccc(Cl)c2)cc1OC,1,/,24,-10,/
CCCNC(=O)Nc1ccc2c(c1)C(=O)N(C)C[C@H](OC)[C@H](C)CN(C(C)=O)[C@@H](C)CO2,-2,/,-2,/,/
CCOc1cc(/C=C2/NC(=O)N(CC(=O)Nc3cccc(C)c3)C2=O)ccc1O,/,2,-1,16*,-15
COc1ccc(C=NNC(=O)c2cc(C)oc2C)cc1O,10*,-8,0,-3,1
COC(=O)C[C@@H]1CC[C@@H]2[C@H](COC[C@@H](O)CN2S(=O)(=O)c2ccc(F)cc2)O1,0,/,0,/,/
CC(C)OC(=O)c1cccc(C(=O)Oc2ccc(Br)cc2)n1,/,-2,1,-1,7
COc1ccc(C(=O)Nc2ccc3c(c2)C(=O)N(C)[C@H]2CC[C@@H](CC(=O)NCC4CC4)O[C@H]2CO3)cc1,0,/,3,/,/
